Only some compounds are listed: those with a hit (about 18% of all), similar ones and a draw of the others.
Six1-Eya2 inh: Six1/Eya2 interaction inhibition. Q15475+O00167. AlphaScreen GST-Six1/His-Eya2 binding, biochemical; active compounds read low. activity change, % (no concentration beside the values). 360,000 compounds, 0.56% hits. AID 651725; in the data active = activity change below about -65%; inconclusive = mostly about -30% to -63%
Target sequence (O00167 whole entry, looked up): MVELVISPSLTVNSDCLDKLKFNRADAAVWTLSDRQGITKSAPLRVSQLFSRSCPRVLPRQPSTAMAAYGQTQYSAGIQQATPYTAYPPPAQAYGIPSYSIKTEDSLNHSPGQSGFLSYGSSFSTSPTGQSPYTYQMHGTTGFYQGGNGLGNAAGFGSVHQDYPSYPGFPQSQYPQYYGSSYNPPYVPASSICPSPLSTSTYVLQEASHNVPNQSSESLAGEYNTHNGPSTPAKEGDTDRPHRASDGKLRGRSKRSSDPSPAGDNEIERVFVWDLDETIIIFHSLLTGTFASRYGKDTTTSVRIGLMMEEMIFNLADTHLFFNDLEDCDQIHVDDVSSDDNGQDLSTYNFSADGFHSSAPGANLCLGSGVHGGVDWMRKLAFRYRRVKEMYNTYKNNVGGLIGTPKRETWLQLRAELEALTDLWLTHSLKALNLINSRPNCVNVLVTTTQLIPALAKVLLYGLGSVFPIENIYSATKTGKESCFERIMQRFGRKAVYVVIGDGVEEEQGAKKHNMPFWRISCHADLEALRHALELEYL
Target sequence (Q15475 whole entry, looked up): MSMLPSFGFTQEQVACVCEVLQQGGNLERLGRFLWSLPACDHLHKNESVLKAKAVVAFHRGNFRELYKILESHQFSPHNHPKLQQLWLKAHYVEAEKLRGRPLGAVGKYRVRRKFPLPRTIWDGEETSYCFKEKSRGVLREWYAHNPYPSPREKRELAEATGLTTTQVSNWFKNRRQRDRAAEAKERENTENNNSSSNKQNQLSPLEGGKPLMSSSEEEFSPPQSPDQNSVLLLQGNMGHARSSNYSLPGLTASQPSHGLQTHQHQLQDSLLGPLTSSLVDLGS
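GST-Six1 + His-Eya2 (5X stock: 250/500 nM); Tris pH 8.0, 300 mM NaCl, 0.05% BSA, 0.02% Tween 20; GSH donor/Ni acceptor beads; 1 h 37 °C dark; AlphaScreen readout.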
TDP1 inh: TDP1 (human) enzyme inhibition; 350,000 compounds, 0.28% hits; Q9NUW8; Potency, µM (highest dose often 130 µM), without a hit: at the highest dose activity change, negative = inhibition, hits mostly inhibitors; recombinant TDP1, AlphaScreen DNA substrate cleavage; also: potency is read from the fitted curve at half-maximal effect; nearly all actives have a fitted effect of over 40% in size
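Tdp1 1 nM final; 15 min RT w/ cpd; substrate 15 nM, 5 min; beads 10 ug/ml, 10 min; AlphaScreen read. Neg ctrl: no enzyme.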
TDP1 cell CPT: DT40-hTDP1 cell growth loss with CPT. AID 686979. chicken DT40 Tdp1-/-;hTDP1 cells + 20 nM CPT, ATP luminescence, 48 h. Potency, µM (doses to about 46.2 µM), for the others: top-dose activity change, negative = growth inhibition, usual class: inhibitors. 420,000 compounds, 12% hits; also: potency is read from the fitted curve at half-maximal effect; nearly all actives have a fitted effect of over 55% in size
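Cell growth measured by CellTiter-Glo luminescence after a minimum 48 h, 37 C compound exposure with 20 nM CPT in Tdp1-knockout DT40 cells stably expressing hTDP1, seeded 400/well; qHTS titration format.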
IL1B secr inh: blocks inflammasome-driven IL-1 beta release. THP-1 LPS/ATP IL-1B secretion, AlphaLISA, 16 h; active compounds read low. activity change, % at 57.5 µM. 360,000 compounds, 4.7% hits; in the data active = activity change below about -50%; inconclusive = mostly about -30% to -49%
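Secreted IL-1B measured by AlphaLISA bead assay after 16 h compound exposure of THP-1 cells; compounds (final up to 57.5 uM) added 1 h before LPS (250 ng/mL) and ATP (1.25 mM) stimulation; lower signal means less secretion.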
DT40 TDP1 no CPT: qHTS for Inhibitors of human tyrosyl-DNA phosphodiesterase 1 (TDP1): qHTS in cells in absence of CPT. DT40 Tdp1-/- hTDP1 cells, no CPT, ATP luminescence, 48 h. Potency, µM (titrated, usually from 46.2 µM), for the others: top-dose activity change, negative = growth inhibition, hits mostly inhibitors. 420,000 compounds, 15% hits. AID 686978, 2013; also: potency is read from the fitted curve at half-maximal effect; nearly all actives have a fitted effect of over 55% in size
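Stably hTDP1-transfected Tdp1-null chicken DT40 cells were treated with library compounds minus camptothecin and grown for at least 48 hr at 37 °C, after which cellular ATP was quantified by luminescence.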
CtBP-E1A blk: inhibitors of CtBP/E1A interaction | AlphaScreen GST-E1A/His-CtBP binding, 1536-well; active compounds read low | activity change, % (concentration not given with the values) | 340,000 compounds, 0.49% hits; in the data active = activity change below about -65%; inconclusive = mostly about -30% to -63%
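Protein mix (5X: 125 nM each GST-E1A, His-CtBP) was incubated with pinned compound 2 h at 37 deg C in dark, in 50 mM Tris pH 8.0 buffer with 300 mM NaCl. Glutathione donor and nickel acceptor beads followed; AlphaScreen signal read after 1 h.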
Active calls of the source: *. Unless noted, calls follow the shape of the dose curve; as a rule, active = well fitted curve in the direction sought with a large enough effect; inconclusive = small, poorly fitted or top-dose-only effect, or another doubt; inactive = no such curve, though single readings can be large; an effect the other way counts as inactive or inconclusive. % is scaled to controls: 0 for no effect and ±100 for the full control effect.

What do the screens show for `CC1=CC(C)(C)Nc2ccc(OC(=O)c3cccnc3)cc21`?
Six1-Eya2 inh: -14; TDP1 inh: 11%; TDP1 cell CPT: 2.9µM*; IL1B secr inh: -98*; DT40 TDP1 no CPT: 4.6µM*; CtBP-E1A blk: -1

Results for Cc1ccc(NC(=S)N/N=C/c2cccn2Cc2ccccc2F)cc1 ?
Six1-Eya2 inh: -15; TDP1 inh: 11%; TDP1 cell CPT: 4.6µM*; IL1B secr inh: 9; DT40 TDP1 no CPT: 3.7µM*; CtBP-E1A blk: -13

What do the screens show for `Cc1ccc2nc(-c3ccc(C#N)cc3)c(Cc3ccccc3)n2c1`?
Six1-Eya2 inh: 1; TDP1 cell CPT: inconclusive; IL1B secr inh: inconclusive; DT40 TDP1 no CPT: inconclusive; CtBP-E1A blk: 4

What do the screens show for `O=C(NC(NC(=S)Nc1ccc(Cl)cc1)C(Cl)(Cl)Cl)c1ccco1` (stereo unspecified)?
Six1-Eya2 inh: -10; TDP1 inh: 5%; TDP1 cell CPT: inconclusive; IL1B secr inh: -102*; DT40 TDP1 no CPT: inconclusive; CtBP-E1A blk: 0

What do the screens show for `O=C(NNc1nc(-c2ccccc2)cs1)c1ccccc1`?
Six1-Eya2 inh: 1; TDP1 inh: 10%; TDP1 cell CPT: inconclusive; IL1B secr inh: -14; DT40 TDP1 no CPT: 21µM*; CtBP-E1A blk: 9

Results for O=C(N/N=C/c1cn(-c2cccs2)nc1-c1ccccc1)c1ccccc1Br ?
Six1-Eya2 inh: -14; TDP1 inh: 3%; TDP1 cell CPT: 23µM*; IL1B secr inh: inconclusive; DT40 TDP1 no CPT: 23µM*; CtBP-E1A blk: -27

What do the screens show for `CC1=CC(C)(C)Nc2ccc(OC(=O)CN3C(=O)CCC3=O)cc21`?
Six1-Eya2 inh: 0; TDP1 inh: 7%; TDP1 cell CPT: 2.9µM*; IL1B secr inh: -101*; DT40 TDP1 no CPT: 2.8µM*; CtBP-E1A blk: 10

How did COc1ccc(S(=O)(=O)N2CCN(C(=O)c3cccc(S(=O)(=O)N4CCCC4)c3)CC2)cc1 do in these assays?
Six1-Eya2 inh: 4; TDP1 cell CPT: -8%; IL1B secr inh: -8; DT40 TDP1 no CPT: inconclusive; CtBP-E1A blk: -5

Results for CCOc1ccc(S(=O)(=O)NCCC(=O)N2CC=C(c3ccccc3)CC2)cc1 ?
Six1-Eya2 inh: -1; TDP1 inh: 1%; TDP1 cell CPT: inconclusive; IL1B secr inh: -11; DT40 TDP1 no CPT: 12µM*; CtBP-E1A blk: -5

Results for COCCCN=C1NN=C(c2cc(C)n(Cc3ccco3)c2C)CS1 ?
Six1-Eya2 inh: -3; TDP1 inh: 8%; TDP1 cell CPT: 0.65µM*; IL1B secr inh: 35; DT40 TDP1 no CPT: 0.029µM*; CtBP-E1A blk: 1

Results for COC(=O)c1[nH]c2ccc(Br)cc2c1NC(=O)CN1CCN(C2CCCCC2)CC1 ?
Six1-Eya2 inh: -3; TDP1 inh: 3%; TDP1 cell CPT: 26µM*; IL1B secr inh: -100*; DT40 TDP1 no CPT: 21µM*; CtBP-E1A blk: -3

Results for COc1cc(Cl)c(C)cc1NC(=O)CCNC(=O)c1ccco1 ?
Six1-Eya2 inh: 10; TDP1 cell CPT: 36%; IL1B secr inh: 7; DT40 TDP1 no CPT: 2%; CtBP-E1A blk: 0

Results for CC1C2(C)OC(=N)C(C#N)(C(C)O2)C1(C#N)C#N (stereo unspecified) ?
Six1-Eya2 inh: 4; TDP1 inh: 7%; TDP1 cell CPT: -26%; IL1B secr inh: -9; DT40 TDP1 no CPT: -9%; CtBP-E1A blk: 0

Results for O=C(CN1CCCC1)Nc1cc(C(F)(F)F)cc(C(F)(F)F)c1 ?
Six1-Eya2 inh: 8; TDP1 cell CPT: -2%; IL1B secr inh: -69*; DT40 TDP1 no CPT: -1%; CtBP-E1A blk: -2

What do the screens show for `Cc1ccccc1CNC(=O)C(=O)NCC(c1ccco1)S(=O)(=O)c1ccccc1` (stereo unspecified)?
TDP1 inh: 3%; TDP1 cell CPT: -18%; DT40 TDP1 no CPT: inconclusive

How did Cc1cc(NC(=O)COC(=O)Cn2[nH]c(=O)c3ccccc3c2=O)c([N+](=O)[O-])cc1C do in these assays?
Six1-Eya2 inh: 4; TDP1 inh: 1%; TDP1 cell CPT: 2%; IL1B secr inh: 19; DT40 TDP1 no CPT: 0%; CtBP-E1A blk: -3

What do the screens show for `O=[N+]([O-])c1ccccc1/C=N/OCc1ccccc1`?
Six1-Eya2 inh: -5; TDP1 inh: 6%; TDP1 cell CPT: 4%; IL1B secr inh: 14; DT40 TDP1 no CPT: -29%; CtBP-E1A blk: 3

How did Cc1cccc(C)c1-n1nnnc1C(c1ccnc2ccccc12)N1CCN(C(=O)OCc2ccccc2)CC1 (stereo unspecified) do in these assays?
Six1-Eya2 inh: -3; TDP1 cell CPT: inconclusive; IL1B secr inh: 12; DT40 TDP1 no CPT: 16µM*; CtBP-E1A blk: 2

How did Cc1ccc(C(NC(=O)C2CCN(Cc3ccc(Cl)c(Cl)c3)CC2)c2ccccn2)cc1 (stereo unspecified) do in these assays?
Six1-Eya2 inh: -24; TDP1 cell CPT: inconclusive; DT40 TDP1 no CPT: 1.3µM*; CtBP-E1A blk: -19

What do the screens show for `CN1CCN(c2nc(-c3cccs3)cc(C(F)(F)F)n2)CC1`?
Six1-Eya2 inh: -18; TDP1 inh: 5%; TDP1 cell CPT: inconclusive; IL1B secr inh: inconclusive; DT40 TDP1 no CPT: inconclusive; CtBP-E1A blk: -12

What do the screens show for `CCc1ccccc1NC1c2ccccc2C(=O)N1c1cc(C)ccn1` (stereo unspecified)?
Six1-Eya2 inh: -2; TDP1 inh: 3%; TDP1 cell CPT: inconclusive; IL1B secr inh: 3; DT40 TDP1 no CPT: inconclusive; CtBP-E1A blk: -5

How did Cc1ccc(C)c(S(=O)(=O)N2CCN(CC(=O)Nc3sccc3C#N)CC2)c1 do in these assays?
Six1-Eya2 inh: -16; TDP1 inh: 3%; TDP1 cell CPT: 16µM*; IL1B secr inh: -2; DT40 TDP1 no CPT: 18µM*; CtBP-E1A blk: -18

Results for Nc1nc2n(n1)C(c1ccccc1Cl)CC(c1ccc(F)cc1)N2 (stereo unspecified) ?
Six1-Eya2 inh: 0; TDP1 inh: 6%; TDP1 cell CPT: 16µM*; IL1B secr inh: -4; DT40 TDP1 no CPT: inconclusive; CtBP-E1A blk: 0

What do the screens show for `CCOC(=O)c1[nH]c(C)c(C(=O)OC)c1C`?
Six1-Eya2 inh: -2; TDP1 inh: 5%; TDP1 cell CPT: 3%; DT40 TDP1 no CPT: 8%; CtBP-E1A blk: 3

How did O=C(NC(=S)NNC(=O)[C@H]1C[C@@H]1c1ccccc1)c1ccc(F)cc1 do in these assays?
Six1-Eya2 inh: -10; TDP1 inh: 10%; TDP1 cell CPT: 15µM*; IL1B secr inh: 67; DT40 TDP1 no CPT: 13µM*

High-throughput results: PubChem, National Center for Advancing Translational Sciences (NCATS)
